The full data set covers some 7,900 targets. This sample favours those with a hit. About 0.6% of all pairs of compound and target were hits.
Experiments:
Assay in all cases: log2 fold change, soluble protein after heating vs DMSO (PISA); higher = thermal stabilisation; K562 cells, 10 uM, 30 min; active = over 0.2 and 3.5 SD of the protein, either way, in both replicates (recomputed)
saracatinib = compound: CN1CCN(CCOc2cc(OC3CCOCC3)c3c(Nc4c(Cl)ccc5c4OCO5)ncnc3c2)CC1 [saracatinib]
Outline: (§1)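 Thermal stability values are relative to control samples and come from duplicates. They are expressed as log2 fold changes. For measurement, K562 cells (2×10^6 cells/mL) received 10 μM compound for 30 min, and aliquots were heated for 3 min over 48°C-58°C, pooled, and extracted at 4°C in PBS with 0.5% NP-40. Soluble protein, the supernatant after 21,000xg for 90 min, was quantified by TMTpro 16plex LC-MS/MS with equalised channel sums.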

sotrastaurin = compound: CN1CCN(c2nc(C3=C(c4c[nH]c5ccccc45)C(=O)NC3=O)c3ccccc3n2)CC1 [sotrastaurin]
Outline: as §1

alvocidib = compound: CN1CC[C@H](c2c(O)cc(O)c3c(=O)cc(-c4ccccc4Cl)oc23)[C@H](O)C1 [alvocidib]
Outline: as §1

Tubastatin A = compound: CN1CCc2c(c3ccccc3n2Cc2ccc(C(=O)NO)cc2)C1 [Tubastatin A]
Outline: as §1

[1] = compound: CNC(=O)C1=CC=CC=C1NC2=NC(=NC=C2Cl)NC3=C(C=C(C=C3)N4CCOCC4)OC
Outline: as §1

defactinib = compound: CNC(=O)c1ccc(Nc2ncc(C(F)(F)F)c(NCc3nccnc3N(C)S(C)(=O)=O)n2)cc1 [defactinib]
Outline: as §1

rucaparib = compound: CNCc1ccc(-c2[nH]c3cc(F)cc4c3c2CCNC4=O)cc1 [rucaparib]
Outline: as §1

[2] = compound: CNc1nc(-c2ccc3c(N)n[nH]c3c2)cc(N2C[C@@H](C(=O)NC3CCCCC3)CC[C@H]2C)n1
Outline: as §1

encorafenib = compound: COC(=O)N[C@@H](C)CNc1nccc(-c2cn(C(C)C)nc2-c2cc(Cl)cc(NS(C)(=O)=O)c2F)n1 [encorafenib]
Outline: as §1

[3] = compound: COC(=O)[C@H](CCSC)NC(=O)C1=C(C=C(C=C1)NC[C@H](CS)N)C2=CC=CC=C2
Outline: as §1

Measured: log2 fold change

GTF3C4 (UniProt Q9UKN8)
inactive: saracatinib 0.06 | sotrastaurin 0.021 | alvocidib -0.03 | Tubastatin A -0.009 | [1] -0.005 | defactinib -0.081 | rucaparib 0.029 | [2] -0.001 | encorafenib 0.043 | [3] -0.01

HMGB3 (UniProt O15347)
inactive: saracatinib 0.05 | sotrastaurin 0.031 | alvocidib -0.022 | Tubastatin A 0 | [1] -0.076 | defactinib 0.089 | rucaparib 0.008 | [2] -0.073 | encorafenib -0.063 | [3] 0.021

GATD1 (UniProt Q8NB37)
Sequence of UniProt Q8NB37 (Q8NB37 whole entry, looked up): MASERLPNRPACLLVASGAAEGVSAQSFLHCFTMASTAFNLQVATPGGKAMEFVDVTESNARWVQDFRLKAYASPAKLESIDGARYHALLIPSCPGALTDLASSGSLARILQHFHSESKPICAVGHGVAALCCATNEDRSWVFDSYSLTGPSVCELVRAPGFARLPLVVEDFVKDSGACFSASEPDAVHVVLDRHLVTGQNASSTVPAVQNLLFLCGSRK
inactive: saracatinib 0.077 | sotrastaurin 0.057 | alvocidib -0.084 | Tubastatin A 0.06 | [1] -0.079 | defactinib 0.001 | rucaparib -0.004 | [2] -0.022 | encorafenib 0 | [3] 0.011

GYG1 (UniProt P46976)
Sequence of UniProt P46976 (P46976 whole entry, looked up): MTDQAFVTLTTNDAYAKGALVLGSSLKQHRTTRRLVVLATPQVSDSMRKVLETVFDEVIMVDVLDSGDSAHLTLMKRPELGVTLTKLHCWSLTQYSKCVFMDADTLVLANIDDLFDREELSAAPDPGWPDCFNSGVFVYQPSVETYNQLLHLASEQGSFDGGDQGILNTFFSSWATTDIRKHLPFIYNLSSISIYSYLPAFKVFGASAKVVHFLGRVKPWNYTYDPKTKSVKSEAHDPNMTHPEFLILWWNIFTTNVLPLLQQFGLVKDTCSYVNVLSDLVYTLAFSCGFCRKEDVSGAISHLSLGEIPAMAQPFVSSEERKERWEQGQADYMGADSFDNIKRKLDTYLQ
inactive: saracatinib -0.03 | sotrastaurin -0.425 | alvocidib -0.046 | Tubastatin A 0.033 | [1] 0.091 | defactinib -0.042 | rucaparib 0.062 | [2] 0.038 | encorafenib 0.083 | [3] 0.013

FANCD2 isoform 1 (UniProt Q9BXW9)
inactive: saracatinib -0.038 | sotrastaurin 0.017 | alvocidib -0.102 | Tubastatin A -0.053 | [1] -0.126 | defactinib -0.145 | rucaparib 0.051 | [2] 0.028 | encorafenib 0.009 | [3] -0.029

GLYR1 (UniProt Q49A26)
inactive: saracatinib 0.007 | sotrastaurin 0.028 | alvocidib 0.14 | Tubastatin A -0.077 | [1] 0.021 | defactinib -0.029 | rucaparib 0.211 | [2] 0.04 | encorafenib -0.044 | [3] -0.033

GABPA (UniProt Q06546)
inactive: saracatinib -0.065 | sotrastaurin -0.086 | alvocidib -0.134 | Tubastatin A 0.087 | [1] -0.063 | defactinib -0.064 | rucaparib -0.015 | [2] 0.018 | encorafenib 0.019 | [3] 0.011

FDXR isoform 7 (UniProt P22570)
inactive: saracatinib -0.027 | sotrastaurin 0.116 | alvocidib -0.058 | Tubastatin A -0.01 | [1] -0.012 | defactinib -0.115 | rucaparib -0.035 | [2] 0.034 | encorafenib -0.034 | [3] -0.023

HNRNPUL1 (UniProt Q9BUJ2)
inactive: saracatinib -0.016 | sotrastaurin 0.039 | alvocidib 0.082 | Tubastatin A 0 | [1] 0.008 | defactinib 0.018 | rucaparib 0.075 | [2] 0.034 | encorafenib 0.063 | [3] -0.011

HNRNPK isoform 2 (UniProt P61978)
active: defactinib -0.228
inactive: saracatinib -0.057 | sotrastaurin -0.037 | alvocidib -0.155 | Tubastatin A 0.064 | [1] -0.017 | rucaparib -0.053 | [2] 0.015 | encorafenib 0.028 | [3] 0.003

IFNGR1 (UniProt P15260)
Sequence of UniProt P15260 (P15260 whole entry, looked up): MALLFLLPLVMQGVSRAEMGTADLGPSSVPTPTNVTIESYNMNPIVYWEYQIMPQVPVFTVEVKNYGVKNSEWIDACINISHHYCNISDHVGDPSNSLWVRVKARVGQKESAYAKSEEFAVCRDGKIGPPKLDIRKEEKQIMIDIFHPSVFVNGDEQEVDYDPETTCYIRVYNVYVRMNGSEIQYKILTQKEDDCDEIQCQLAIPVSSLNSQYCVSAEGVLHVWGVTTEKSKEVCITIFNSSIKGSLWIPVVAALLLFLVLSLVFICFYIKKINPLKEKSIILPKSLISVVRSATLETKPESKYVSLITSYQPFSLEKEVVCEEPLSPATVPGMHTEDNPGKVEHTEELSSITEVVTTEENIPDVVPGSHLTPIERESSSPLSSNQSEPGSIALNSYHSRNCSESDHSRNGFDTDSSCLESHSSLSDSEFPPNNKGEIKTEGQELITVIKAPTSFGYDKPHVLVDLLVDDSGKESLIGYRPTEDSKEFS
inactive: saracatinib 0.05 | sotrastaurin -0.038 | alvocidib 0.253 | Tubastatin A 0.11 | [1] -0.215 | defactinib 0.051 | rucaparib 0.056 | [2] -0.009 | encorafenib -0.026 | [3] 0.088

GSK3B isoform 2 (UniProt P49841)
Sequence of UniProt P49841 (P49841 whole entry, looked up): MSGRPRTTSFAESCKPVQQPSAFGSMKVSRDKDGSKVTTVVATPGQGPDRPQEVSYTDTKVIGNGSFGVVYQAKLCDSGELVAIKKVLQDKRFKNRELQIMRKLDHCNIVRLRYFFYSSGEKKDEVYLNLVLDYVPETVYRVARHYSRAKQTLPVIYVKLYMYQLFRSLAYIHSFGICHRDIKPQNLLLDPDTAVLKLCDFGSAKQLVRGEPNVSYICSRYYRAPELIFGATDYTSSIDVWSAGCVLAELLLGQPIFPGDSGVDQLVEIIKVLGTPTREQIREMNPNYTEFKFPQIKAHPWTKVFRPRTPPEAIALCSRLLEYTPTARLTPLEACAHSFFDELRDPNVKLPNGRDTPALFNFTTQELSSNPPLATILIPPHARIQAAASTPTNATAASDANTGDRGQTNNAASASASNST
inactive: saracatinib 0.012 | sotrastaurin 0.2 | alvocidib 0.052 | Tubastatin A -0.007 | [1] 0.001 | defactinib -0.015 | rucaparib 0.059 | [2] -0.019 | encorafenib -0.003 | [3] 0.03

HLTF (UniProt Q14527)
inactive: saracatinib -0.012 | sotrastaurin 0.019 | alvocidib -0.036 | Tubastatin A 0.081 | [1] -0.03 | defactinib -0.122 | rucaparib -0.033 | [2] -0.074 | encorafenib -0.195 | [3] -0.027

FBXO3 (UniProt Q9UK99)
Sequence of UniProt Q9UK99 (Q9UK99 whole entry, looked up): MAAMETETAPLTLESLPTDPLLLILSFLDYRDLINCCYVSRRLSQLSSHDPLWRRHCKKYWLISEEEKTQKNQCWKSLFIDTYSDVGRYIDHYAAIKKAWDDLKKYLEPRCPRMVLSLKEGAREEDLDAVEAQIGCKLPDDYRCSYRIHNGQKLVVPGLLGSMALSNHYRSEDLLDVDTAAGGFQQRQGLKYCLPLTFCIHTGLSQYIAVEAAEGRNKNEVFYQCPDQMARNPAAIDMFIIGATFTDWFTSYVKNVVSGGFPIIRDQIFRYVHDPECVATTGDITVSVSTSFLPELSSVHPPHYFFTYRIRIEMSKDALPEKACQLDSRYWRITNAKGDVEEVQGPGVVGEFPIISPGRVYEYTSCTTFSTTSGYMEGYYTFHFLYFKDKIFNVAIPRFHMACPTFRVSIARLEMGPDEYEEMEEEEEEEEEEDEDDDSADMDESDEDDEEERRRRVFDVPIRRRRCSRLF
inactive: saracatinib 0.029 | sotrastaurin 0.049 | alvocidib -0.048 | Tubastatin A 0.157 | [1] -0.051 | defactinib 0.072 | rucaparib 0.016 | [2] -0.076 | encorafenib 0.018 | [3] -0.005

FASTKD1 (UniProt Q53R41)
inactive: saracatinib -0.118 | sotrastaurin -0.046 | alvocidib -0.12 | Tubastatin A 0.037 | [1] 0.037 | defactinib -0.22 | rucaparib -0.093 | [2] 0.112 | encorafenib 0.026 | [3] -0.02

GPX4 (UniProt P36969)
inactive: saracatinib 0.043 | sotrastaurin 0.004 | alvocidib -0.035 | [1] -0.02 | defactinib -0.009 | rucaparib 0.002 | [2] -0.037 | encorafenib -0.009 | [3] -0.013
active: Tubastatin A -0.371

GMEB2 (UniProt Q9UKD1)
Sequence of UniProt Q9UKD1 (Q9UKD1 whole entry, looked up): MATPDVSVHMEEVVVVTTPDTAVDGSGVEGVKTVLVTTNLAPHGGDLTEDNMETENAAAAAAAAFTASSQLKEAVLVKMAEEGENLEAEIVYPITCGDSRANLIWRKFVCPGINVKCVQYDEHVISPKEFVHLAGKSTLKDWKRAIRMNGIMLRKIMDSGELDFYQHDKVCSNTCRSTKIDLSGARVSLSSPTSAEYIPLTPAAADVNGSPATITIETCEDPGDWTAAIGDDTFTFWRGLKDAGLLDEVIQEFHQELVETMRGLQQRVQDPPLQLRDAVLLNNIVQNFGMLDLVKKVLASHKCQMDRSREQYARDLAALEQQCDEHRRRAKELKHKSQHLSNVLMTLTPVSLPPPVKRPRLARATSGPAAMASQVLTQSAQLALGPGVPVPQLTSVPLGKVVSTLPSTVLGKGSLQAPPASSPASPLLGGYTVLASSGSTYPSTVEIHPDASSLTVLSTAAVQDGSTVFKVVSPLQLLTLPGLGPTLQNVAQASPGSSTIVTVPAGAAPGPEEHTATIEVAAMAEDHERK
inactive: saracatinib 0.018 | sotrastaurin -0.019 | alvocidib -0.197 | Tubastatin A 0.051 | [1] -0.065 | defactinib -0.156 | [2] -0.023 | encorafenib -0.007 | [3] 0.008
active: rucaparib 0.275

IFITM3 (UniProt Q01628)
Sequence of UniProt Q01628 (Q01628 whole entry, looked up): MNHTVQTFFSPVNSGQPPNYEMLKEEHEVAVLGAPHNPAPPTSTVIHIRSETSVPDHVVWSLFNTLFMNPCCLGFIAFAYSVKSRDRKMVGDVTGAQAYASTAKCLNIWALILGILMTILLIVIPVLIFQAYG
inactive: saracatinib -0.022 | sotrastaurin 0.035 | alvocidib -0.011 | Tubastatin A 0.241 | [1] 0.044 | defactinib -0.165 | rucaparib 0.093 | [2] 0.03 | encorafenib 0.1 | [3] 0.008

HNRNPC isoform 2 (UniProt P07910)
inactive: saracatinib -0.067 | sotrastaurin -0.035 | alvocidib 0.04 | Tubastatin A 0.219 | [1] 0.033 | defactinib 0.054 | rucaparib 0.392 | [2] 0.115 | encorafenib 0.148 | [3] 0.071

FEN1 (UniProt P39748)
Sequence of UniProt P39748 (P39748 whole entry, looked up): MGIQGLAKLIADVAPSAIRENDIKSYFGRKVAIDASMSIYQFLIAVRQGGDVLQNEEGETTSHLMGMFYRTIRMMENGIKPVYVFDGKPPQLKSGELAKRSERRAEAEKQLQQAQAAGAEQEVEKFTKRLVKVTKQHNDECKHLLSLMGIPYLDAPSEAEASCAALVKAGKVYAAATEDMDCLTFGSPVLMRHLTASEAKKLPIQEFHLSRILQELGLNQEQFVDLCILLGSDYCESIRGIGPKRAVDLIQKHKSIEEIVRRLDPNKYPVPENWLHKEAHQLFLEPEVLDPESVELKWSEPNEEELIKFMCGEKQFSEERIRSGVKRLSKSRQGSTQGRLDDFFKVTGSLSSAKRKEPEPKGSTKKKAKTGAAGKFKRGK
inactive: saracatinib -0.087 | sotrastaurin -0.028 | alvocidib -0.099 | Tubastatin A 0.116 | [1] -0.092 | defactinib -0.139 | rucaparib -0.128 | [2] 0.183 | encorafenib 0.054 | [3] -0.087

FBL (UniProt P22087)
Sequence of UniProt P22087 (P22087 whole entry, looked up): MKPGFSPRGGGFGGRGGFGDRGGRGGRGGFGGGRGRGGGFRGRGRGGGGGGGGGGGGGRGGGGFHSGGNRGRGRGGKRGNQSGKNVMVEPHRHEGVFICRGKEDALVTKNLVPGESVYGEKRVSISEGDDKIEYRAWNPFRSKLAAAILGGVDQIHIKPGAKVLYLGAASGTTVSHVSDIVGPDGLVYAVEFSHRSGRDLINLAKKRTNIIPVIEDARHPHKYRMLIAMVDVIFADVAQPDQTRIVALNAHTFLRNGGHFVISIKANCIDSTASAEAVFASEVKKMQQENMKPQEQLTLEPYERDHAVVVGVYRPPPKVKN
inactive: saracatinib 0.11 | sotrastaurin -0.016 | alvocidib 0.262 | Tubastatin A -0.022 | [1] -0.012 | defactinib 0.375 | rucaparib 0.511 | [2] 0.002 | encorafenib 0.096 | [3] 0.023

FIBP (UniProt O43427)
Sequence of UniProt O43427 (O43427 whole entry, looked up): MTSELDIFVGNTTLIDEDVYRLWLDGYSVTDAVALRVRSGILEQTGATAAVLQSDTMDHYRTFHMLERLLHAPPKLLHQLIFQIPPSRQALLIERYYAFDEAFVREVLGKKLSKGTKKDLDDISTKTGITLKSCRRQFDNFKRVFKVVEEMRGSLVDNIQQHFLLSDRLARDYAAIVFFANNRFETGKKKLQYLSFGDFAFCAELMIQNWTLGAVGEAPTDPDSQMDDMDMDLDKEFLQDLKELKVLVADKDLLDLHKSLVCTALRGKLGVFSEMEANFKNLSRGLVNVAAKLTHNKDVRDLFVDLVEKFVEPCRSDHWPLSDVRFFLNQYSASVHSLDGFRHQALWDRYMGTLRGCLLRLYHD
inactive: saracatinib -0.074 | sotrastaurin -0.05 | alvocidib -0.01 | Tubastatin A 0.07 | [1] 0.002 | defactinib -0.046 | [2] -0.085 | encorafenib 0.039 | [3] 0.004
active: rucaparib 0.395

GPAT4 (UniProt Q86UL3)
inactive: saracatinib 0.042 | sotrastaurin 0.046 | alvocidib -0.046 | Tubastatin A -0.039 | [1] 0.04 | defactinib -0.017 | rucaparib 0.055 | [2] -0.069 | encorafenib -0.021 | [3] 0.031

GNG5 (UniProt P63218)
Sequence of UniProt P63218 (P63218 whole entry, looked up): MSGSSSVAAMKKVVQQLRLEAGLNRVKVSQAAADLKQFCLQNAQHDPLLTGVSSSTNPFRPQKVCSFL
inactive: saracatinib 0.022 | sotrastaurin 0.033 | alvocidib 0.019 | Tubastatin A 0.049 | [1] 0.028 | defactinib -0.041 | rucaparib -0.002 | [2] -0.041 | encorafenib -0.073 | [3] -0.008

IFT80 isoform 3 (UniProt Q9P2H3)
Sequence of UniProt Q9P2H3 (Q9P2H3 whole entry, looked up): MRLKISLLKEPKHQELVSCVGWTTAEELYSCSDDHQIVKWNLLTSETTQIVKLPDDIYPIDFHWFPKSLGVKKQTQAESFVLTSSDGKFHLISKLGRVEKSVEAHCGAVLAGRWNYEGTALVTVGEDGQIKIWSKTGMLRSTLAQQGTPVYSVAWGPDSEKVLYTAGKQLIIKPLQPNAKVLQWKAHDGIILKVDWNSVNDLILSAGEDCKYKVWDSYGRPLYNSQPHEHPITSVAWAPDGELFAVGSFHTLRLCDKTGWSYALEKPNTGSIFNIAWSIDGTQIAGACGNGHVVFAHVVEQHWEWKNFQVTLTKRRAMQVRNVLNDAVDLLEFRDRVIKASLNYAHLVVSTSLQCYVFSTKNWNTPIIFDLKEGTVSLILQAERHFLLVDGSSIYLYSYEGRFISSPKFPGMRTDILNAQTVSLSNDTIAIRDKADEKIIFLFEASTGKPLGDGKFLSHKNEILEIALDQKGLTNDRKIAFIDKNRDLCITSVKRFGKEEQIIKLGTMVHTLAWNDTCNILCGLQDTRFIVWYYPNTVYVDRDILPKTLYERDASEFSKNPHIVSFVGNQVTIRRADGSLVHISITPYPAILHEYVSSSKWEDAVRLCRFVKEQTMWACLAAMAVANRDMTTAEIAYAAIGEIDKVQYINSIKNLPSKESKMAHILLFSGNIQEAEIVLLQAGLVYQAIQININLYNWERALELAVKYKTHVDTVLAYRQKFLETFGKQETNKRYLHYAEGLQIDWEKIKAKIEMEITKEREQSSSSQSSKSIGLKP
inactive: saracatinib -0.016 | sotrastaurin 0.029 | alvocidib -0.091 | Tubastatin A 0.094 | [1] 0.01 | defactinib -0.023 | rucaparib 0.029 | [2] -0.007 | encorafenib 0.056 | [3] 0.014

HK2 (UniProt P52789)
active: [1] -0.334
inactive: saracatinib 0.008 | sotrastaurin -0.075 | alvocidib -0.054 | Tubastatin A -0.006 | defactinib -0.08 | rucaparib -0.011 | [2] -0.045 | encorafenib 0.026 | [3] -0.005

GTF2A1 (UniProt P52655)
Sequence of UniProt P52655 (P52655 whole entry, looked up): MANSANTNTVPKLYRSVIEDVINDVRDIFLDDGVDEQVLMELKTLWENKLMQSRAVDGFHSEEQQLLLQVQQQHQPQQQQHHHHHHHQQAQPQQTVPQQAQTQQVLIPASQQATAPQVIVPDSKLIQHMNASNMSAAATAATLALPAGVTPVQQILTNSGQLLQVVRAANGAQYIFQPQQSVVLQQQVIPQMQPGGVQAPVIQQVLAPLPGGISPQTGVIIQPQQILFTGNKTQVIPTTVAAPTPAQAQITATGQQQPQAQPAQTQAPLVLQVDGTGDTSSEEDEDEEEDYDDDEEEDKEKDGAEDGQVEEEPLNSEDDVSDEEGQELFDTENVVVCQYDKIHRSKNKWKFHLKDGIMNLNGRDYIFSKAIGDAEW
inactive: saracatinib 0.048 | sotrastaurin 0.087 | alvocidib -0.039 | Tubastatin A 0.003 | [1] -0.007 | defactinib -0.038 | rucaparib -0.021 | [2] -0.003 | encorafenib -0.056 | [3] 0.032

FBXO7 (UniProt Q9Y3I1)
inactive: saracatinib -0.003 | sotrastaurin 0.052 | alvocidib -0.069 | Tubastatin A 0.019 | [1] 0.012 | defactinib -0.025 | rucaparib 0.068 | [2] 0.028 | encorafenib -0.009 | [3] -0.029

FIS1 (UniProt Q9Y3D6)
inactive: sotrastaurin 0.016 | alvocidib -0.11 | Tubastatin A -0.021 | [1] -0.012 | defactinib -0.063 | rucaparib 0.004 | [2] 0.182 | encorafenib -0.049 | [3] -0.022
active: saracatinib 0.333

— the supplement of paper PMC10849652
